The whole screen tested about 190,000 compounds, of which about 810 (0.43%) were called active. The sample holds actives, similar compounds and a random draw of the others, so the mix is not that of the screen. Cut-off read from the data, not from the text of the source: active = inhibition above about 50%; inactive = the rest.

Chain of Mannose-6-phosphate isomerase (Homo sapiens) (P34949 whole entry, looked up): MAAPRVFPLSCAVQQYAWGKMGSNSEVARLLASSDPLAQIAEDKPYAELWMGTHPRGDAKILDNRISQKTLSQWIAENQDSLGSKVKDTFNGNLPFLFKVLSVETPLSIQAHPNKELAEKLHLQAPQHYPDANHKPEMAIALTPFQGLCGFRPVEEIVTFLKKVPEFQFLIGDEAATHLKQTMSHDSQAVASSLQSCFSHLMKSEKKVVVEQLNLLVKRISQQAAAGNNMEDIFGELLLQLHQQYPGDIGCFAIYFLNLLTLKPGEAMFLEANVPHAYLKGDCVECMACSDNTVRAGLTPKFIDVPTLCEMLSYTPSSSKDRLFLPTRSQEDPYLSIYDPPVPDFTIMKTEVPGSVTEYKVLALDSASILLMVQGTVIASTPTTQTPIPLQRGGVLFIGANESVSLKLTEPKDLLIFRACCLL

The assay has as its target Mannose-6-phosphate isomerase (Homo sapiens) (UniProt P34949). In words: inhibitors of human PMI, primary screen, biochemical, fluorescence intensity, coupled assay (AID 1209).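 Note: plate controls were DMSO vehicle for no effect and wells lacking substrate for full effect.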 The note with it: purified PMI enzyme, at 20 µM, hits give high values.
One may read the inhibition as the relative decrease from the control value, in per cent. For the compound `Cn1c(=O)n(C)c2cc([N+](=O)[O-])c(N3CCN(S(C)(=O)=O)CC3)cc21`, the inhibition is -6.6% (inactive).
For `Cc1c(C)n(C(=O)CN2CCC(C(N)=O)CC2)c2ccccc12`, the inhibition is 7.2% (inactive).
The figure for `NC1=NC(=O)/C(=C\c2ccc(O)c([N+](=O)[O-])c2)S1` is -3.7% (inactive); for `COc1cc(NC(c2ccccc2)c2ccccc2)cc(OC)c1OC` it is 62.4% (active).
For the compound `Cc1ccc(OC(=O)c2cccc(C(=O)Oc3ccc(C)cc3)n2)cc1`, the inhibition is 11.1% (inactive).
The figure for `Cc1ccc(NC(=S)Nn2cnnc2)cc1` is 61.8% (active).
The figure for `CCS(=O)(=O)c1ccc2c(c1)N(S(=O)(=O)c1ccc(Cl)cc1)CC(C(=O)O)O2` (stereo not given) is -3.9% (inactive); for `O=C(c1ccc(CS(=O)(=O)c2ccc(Br)cc2)o1)N1CCN(C2CCCCC2)CC1` it is -9% (inactive).
Then `Nn1cnnc1N/N=C/c1ccc(Cl)c([N+](=O)[O-])c1`, with 13.3% (inactive).
Regarding `CCOC(=O)C1CCCN(c2cc(NCCCO)c([N+](=O)[O-])c3nonc23)C1` (stereo not given), the inhibition is 32.9% (inactive).
Then `CNCCOc1ccccc1C(C)(C)C`, with 5.9% (inactive).
In the case of `Cc1cc2cc(C)c3nnc(SCC(=O)N4CCCc5ccccc54)n3c2cc1C`, the inhibition is 12.3% (inactive).
Then `COC(=O)c1cc(=O)nc2sc(-c3ccccc3)nn12`, with -2.3% (inactive); and `Cc1ccc(OCCn2c(=S)[nH]c3c(N)ncnc32)cc1`, with 8.7% (inactive).
The figure for `CCc1ccc(Nc2cc(C)nc3nc(C)nn23)cc1` is -5.4% (inactive); for `Cc1ccc(N2CCN(CC(=O)Nc3c(C(=O)C4CC4)oc4ccccc34)CC2)cc1` it is -11.1% (inactive).
`Fc1ccc(N=c2ssnc2Cl)c(F)c1`: the inhibition was 80.9% (active).
Then `O=C(COC(=O)/C=C/c1ccc(S(=O)(=O)N2CCOCC2)cc1)NCc1ccc(F)cc1`, with 9.2% (inactive); and `O=[N+]([O-])c1c(NCCCO)cc(N2CCN(Cc3ccc4c(c3)OCO4)CC2)c2nonc12`, with 13% (inactive); and `Cc1cc2n(n1)SC(Nc1ccccc1)N2` (stereo not given), with 24.7% (inactive).
Then `COc1ccc(-c2nc3ccccc3c(=O)n2NC(=S)N(C)C)cc1`, with 57.4% (active); and `COc1ccc(-c2nc(CN3CCC(c4ccccc4)CC3)c(C)o2)cc1OC`, with 12.5% (inactive); and `Cc1cc(C)cc(OCC(=O)Nc2cccc(-c3nc4ncccc4o3)c2)c1`, with -1% (inactive).
The figure for `CCOC(=O)C[n+]1c(C)sc2ccc(OC)cc21` is 3.3% (inactive); for `NNC(=O)c1sc2cc(C(F)(F)F)cnc2c1-c1cccnc1` it is 3.5% (inactive).
With `COc1ccc(CN(CC2CCC(C(=O)O)CC2)C(=S)Nc2ccccc2OC)cc1` (stereo not given), the inhibition was -7.5% (inactive).
The figure for `COc1ccccc1CNc1ccc(C(=O)O)cc1` is 1.8% (inactive).
For the compound `S=c1nc(-c2ccccc2)n(CCCn2ccnc2)c2c1CCCC2`, the inhibition was 1.7% (inactive).
With `Cc1nn(Cc2ccc(F)cc2)c(C)c1NC(=O)c1cc2ncc(Br)cn2n1`, the inhibition is 6.4% (inactive).
Then `O=C(COC(=O)C(Cc1ccccc1)NC(=O)c1ccccc1)c1ccccc1` (stereo not given), with 6.8% (inactive); and `CC1=C(C)/C(=N/OC(=O)c2cccc([N+](=O)[O-])c2)C=CC1=O`, with 4.4% (inactive); and `Cc1ccc(O)c(CP(=O)(c2ccccc2)c2ccccc2)c1`, with -4.9% (inactive).
The figure for `CCCC(=O)Nc1ccc(C(=O)Nc2ccc([N+](=O)[O-])cc2OC)cc1` is -20.7% (inactive).
As for `O=c1[nH]c2ccccc2n2c(-c3ccccc3)nnc12`, the inhibition is 84.7% (active).
`Cc1ccc(CC2CC(=O)N(C(Cc3ccccc3)C(=O)O)C2=O)cc1` (stereo not given): the inhibition was 0.9% (inactive).
Turning to `C/C(=C\C(=O)Nc1nccs1)c1ccccc1`, the inhibition is 9.8% (inactive).
Take `Cc1ccc(NC(=S)Nc2ccc3nc(-c4ccccn4)c(-c4ccccn4)nc3c2)cc1C`: the inhibition was 76.2% (active).
`c1ccc(-c2nnc(CSc3nncs3)o2)cc1`: the inhibition is 16.2% (inactive).
The figure for `Cc1[nH]c(=S)[nH]c(=O)c1CCCO` is 12.6% (inactive).
With `Cc1c(C(=O)N2CCCCC2)sc(N)c1C#N`, the inhibition was 8.9% (inactive).
For `CCCn1c(=O)c2ccccc2n2c(SCCOc3ccc(C)cc3)nnc12`, the inhibition was 12.7% (inactive).
For the compound `Oc1ccc(CNc2ccccc2)c2cccnc12`, the inhibition was 50.5% (active).
The figure for `Cc1c(Cl)c(C(=O)NC2CCCC2)nn1C` is -11.9% (inactive).
The figure for `CCc1ccc(CN(C)C(=O)c2cc(COc3c(F)cccc3F)on2)cc1` is 18.2% (inactive).
For `Cc1cccc(NC(=O)c2sc3nc4c(c(-c5cccs5)c3c2N)CN(C)CC4)c1`, the inhibition is -14.8% (inactive).
As to `CCCc1cc(C(=O)Cc2ccc(C(=O)OCC)o2)c(O)cc1O`, the inhibition is -21.9% (inactive).
Take `COc1cc(/C=N/Nc2nc(C)nc3c2cnn3-c2ccccc2)ccc1O`: the inhibition was 6.9% (inactive).
Then `COc1ccc(N=Cc2c(O)ccc3ccccc23)cc1`, with 37% (inactive).
As for `Fc1ccc(COc2ccc(/C=N/n3cnnc3)cc2)cc1`, the inhibition was -3.3% (inactive).
The figure for `Cc1cc(C)c(C#N)c(Cl)n1` is 21% (inactive); for `O=C(Cc1cnn(-c2ccccc2)c1)c1ccc(O)c(O)c1O` it is 70.8% (active).
`N#Cc1c(N2CCCC2)nc(N)c2c(N)nc(N3CCCC3)cc12`: the inhibition was 6.9% (inactive).
The figure for `Cc1ccc(NC(=O)c2sc(=S)n(-c3cc(C)ccc3F)c2N)cc1` is 1.4% (inactive); for `O=C(Cc1ccc([N+](=O)[O-])cc1)Nc1cccc(C(F)(F)F)c1` it is 23.4% (inactive); for `Cc1ccc(NCc2ccccc2O)cc1C` it is 19.9% (inactive).
In the case of `Cc1nc2c(C(=O)NCc3ccccc3)c[nH]n2c(=O)c1Cl`, the inhibition was 12.3% (inactive).
For `CC(=O)Nc1ccc(/C(C)=N/NC(=O)c2ccccc2Cl)cc1`, the inhibition was 5.1% (inactive).
The figure for `O=c1[nH]n(-c2ccccc2)c(=O)c2ccccc12` is 6.7% (inactive); for `Cc1cccnc1NCc1ccc(O)c2ncccc12` it is 48.4% (inactive); for `CN(C)c1ccc(NC(=O)Cn2ncn3c(cc4ccccc43)c2=O)cc1` it is 22.7% (inactive).
The figure for `CCOc1c(O)ccc(/C=C2\SC(=S)NC2=O)c1[N+](=O)[O-]` is 55.7% (active).
The figure for `COCCOC(=O)C1=C(C)NC2(O)c3ccccc3C(=O)C12O` (stereo not given) is 70.5% (active).
Take `Cn1c(C(C(=O)NCC2CCCO2)N(CCc2ccccc2)C(=O)Cn2nnc3ccccc32)nc2ccccc21` (stereo not given): the inhibition was 2.6% (inactive).
The figure for `COCCN(CC(=O)NCC1CCCO1)C(=O)CCC(=O)Nc1cc(C)ccn1` (stereo not given) is -12.3% (inactive); for `CCOc1cccc(CNc2ccc(O)cc2)c1OCc1ccccc1Cl` it is 28.5% (inactive).

(Values after PubChem BioAssay AID1209 (Sanford-Burnham Center for Chemical Genomics, 2008).)
